Hits are enriched below; roughly 1.9% of the tested compounds scored in any of these assays.
VLA-4 allo ag = enhancers of LDV-FITC binding to VLA-4 integrin, primary screen, Jurkat cells, flow cytometry; activation, % at 10 µM (by protocol); 24,000 tested, under 10 active; AID 528, 2006;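 active means fluorescent ligand binding to cells raised by more than 40% of the manganese-induced maximum; inconclusive means compound's own fluorescence above 85% of the ligand control signal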;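 further: 0% = ligand binding without compound and 100% = manganese-stimulated maximal binding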
Proteasome disasm = inhibitors of ATP-driven 26S proteasome dissociation, primary screen, biochemical, bead-based flow cytometry, GFP-tagged proteasome | anti-FLAG beads, GFP-proteasome disassembly | inhibition of disassembly, % (concentration not given with the values) | 0.2% of 24,000 active;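 active means inhibition of disassembly above about 33%, limit read from the data; inconclusive means likely self-fluorescent, control bead median signal at least 40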;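 further: plate controls were ATP control with full disassembly for no effect and ATP-gamma-S intact proteasomes for full effect; higher percent means more bead fluorescence retained so stronger block of disassembly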
VLA-4 antagonist = inhibitors of LDV-FITC binding to Mn2+-activated VLA-4, primary screen, Jurkat cells | Integrin alpha-4 (Homo sapiens), P13612 | LDV-FITC binding with Mn2+, flow cytometry; 100% = Mn2+-driven binding gain fully reversed | inhibition, % at 10 µM (by protocol) | 0.2% of 24,000 active;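 active means inhibition above 50%; inconclusive means compound itself fluorescent, judged against control cell fluorescence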;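 further: 0% = Mn2+ stimulated cells lacking compound and 100% = ligand binding without Mn2+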
FPRL1 binder = human FPRL1 ligands by binding competition, primary screen, cell-based, FPR counter-screen, flow cytometry | inhibition, % (no concentration beside the values) | 0.3% of 24,000 active | FPRL1-expressing cells, fluorescent ligand binding inhibition;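 further: 0% = buffer alone and 100% = receptor blocker peptide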
FPR binder = human FPR ligands by binding competition, primary screen, cell-based, FPRL1 counter-screen, flow cytometry | fMet-Leu-Phe receptor (Homo sapiens), P21462 | FPR-expressing cells, fluorescent ligand binding | inhibition, % (concentration not given with the values) | 0.74% of 24,000 active | AID 440, 2006;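 further: 0% = buffer wells and 100% = receptor blocker peptide wells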
Target sequence (P21462 whole entry, looked up): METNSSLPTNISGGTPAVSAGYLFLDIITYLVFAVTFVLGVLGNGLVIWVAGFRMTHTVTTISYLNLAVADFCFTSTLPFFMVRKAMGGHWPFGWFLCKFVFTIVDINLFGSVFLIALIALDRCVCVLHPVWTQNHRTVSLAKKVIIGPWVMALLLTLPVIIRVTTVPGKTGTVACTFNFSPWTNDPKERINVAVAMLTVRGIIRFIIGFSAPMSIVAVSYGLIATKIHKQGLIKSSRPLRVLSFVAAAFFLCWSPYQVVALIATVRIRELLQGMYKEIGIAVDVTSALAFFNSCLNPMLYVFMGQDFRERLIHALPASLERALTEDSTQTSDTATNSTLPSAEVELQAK
Autofluor Jurkat = compound autofluorescence on Jurkat cells, primary screen, artefact control for VLA-4 allosteric ligand project, cell-based, flow cytometry; hits give high values; 1 = vehicle-only cell background; fluorescence ratio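 (tested at 10 µM compound in the well)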; 0.61% of 24,000 active; AID 576, 2007;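 active means fluorescence ratio above 2.44, which is 1 plus 3 SD of all ratios; inconclusive means signal too bright to measure linearly, ratio around 10 or more; inactive means fluorescence ratio below 2.44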;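 further: green fluorescence of cells measured with 488 nm excitation and 530 nm emission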
The depositor's hits bear a star. Unless noted, no stated cut-off is given here; in the data, active means inhibition above about 30%; inconclusive means no clear call, values can overlap the other calls; inactive means below that.

How did CCC(NC(=O)Nc1cc(OC)c(OC)c(OC)c1)(C(F)(F)F)C(F)(F)F do in these assays?
VLA-4 allo ag: 1; Proteasome disasm: 0; VLA-4 antagonist: -25; FPRL1 binder: 55*; FPR binder: 45*; Autofluor Jurkat: 0.99

What do the screens show for `CSc1nc(N)nc(SCC(=O)c2ccccc2)c1C#N`?
VLA-4 allo ag: -1; Proteasome disasm: -2; VLA-4 antagonist: 18; FPRL1 binder: 5; FPR binder: 3; Autofluor Jurkat: 1.1

Results for N#CCC(=O)Nc1ncn(Cc2ccccc2Cl)n1 ?
VLA-4 allo ag: 2; Proteasome disasm: -1; VLA-4 antagonist: -2; FPRL1 binder: 4; FPR binder: 0; Autofluor Jurkat: 1.1

How did CCOc1ccccc1-n1c(SCC(=O)NC2CCCC2)nnc1-c1ccoc1C do in these assays?
VLA-4 allo ag: 1; Proteasome disasm: -1; VLA-4 antagonist: -9; FPRL1 binder: 7; FPR binder: 2; Autofluor Jurkat: 1

What do the screens show for `CCOc1ccc(/C=c2\sc3nc(-c4ccco4)nn3c2=O)cc1OCC`?
VLA-4 allo ag: 0; Proteasome disasm: 42*; VLA-4 antagonist: 10; FPRL1 binder: 0; FPR binder: 17; Autofluor Jurkat: 1.2

How did CCOc1ccc(NC(=O)c2oc3ccccc3c2NC(=O)C(C)C)cc1 do in these assays?
VLA-4 allo ag: inconclusive; Proteasome disasm: 0; VLA-4 antagonist: inconclusive; FPRL1 binder: -3; FPR binder: -4; Autofluor Jurkat: 2.5*

What do the screens show for `O=S1(=O)C=C(Sc2nc3cc(Cl)ccc3o2)c2ccccc21`?
VLA-4 allo ag: inconclusive; Proteasome disasm: 13; VLA-4 antagonist: inconclusive; FPRL1 binder: -44; FPR binder: -20; Autofluor Jurkat: 9.6*

How did Cc1ccc(-c2nc(NC(=O)CSc3nnnn3-c3ccccc3)ns2)cc1 do in these assays?
VLA-4 allo ag: -16; Proteasome disasm: 2; VLA-4 antagonist: 51*; FPRL1 binder: 8; FPR binder: 0; Autofluor Jurkat: 1.2

Results for CCOc1cc(C2C(C(=O)OC)=C(C)N=C3SCCC(=O)N32)ccc1OC(C)=O (stereo unspecified) ?
VLA-4 allo ag: inconclusive; Proteasome disasm: 1; VLA-4 antagonist: inconclusive; FPRL1 binder: -8; FPR binder: -3; Autofluor Jurkat: 2.7*

What do the screens show for `O=C1c2ccccc2C(Nc2ccc3c(c2)OCCO3)N1Cc1ccccc1` (stereo unspecified)?
VLA-4 allo ag: 2; Proteasome disasm: 0; VLA-4 antagonist: -5; FPRL1 binder: -6; FPR binder: -5; Autofluor Jurkat: 1.1

What do the screens show for `Oc1[nH]c2ccccc2c1/C=N/c1nccs1`?
VLA-4 allo ag: inconclusive; Proteasome disasm: 17; VLA-4 antagonist: inconclusive; FPRL1 binder: -12; FPR binder: -4; Autofluor Jurkat: 9.6*

Results for COc1cccc(-n2nnc3c(=O)n(CC(=O)N4CCC(C)CC4)cnc32)c1 ?
VLA-4 allo ag: -2; Proteasome disasm: 0; VLA-4 antagonist: -2; FPRL1 binder: -3; FPR binder: -4; Autofluor Jurkat: 1

What do the screens show for `CC(C)COC(=O)C1C2C=CC3(CN(C4CCCC4)C(=O)C13)O2` (stereo unspecified)?
VLA-4 allo ag: 1; Proteasome disasm: 2; VLA-4 antagonist: 0; FPRL1 binder: 3; FPR binder: -1; Autofluor Jurkat: 1

How did CN1CCc2c(sc3c2C(=O)NC(c2ccc(-c4cccc(Cl)c4)o2)N3)C1 (stereo unspecified) do in these assays?
VLA-4 allo ag: inconclusive; Proteasome disasm: 8; VLA-4 antagonist: 0; FPRL1 binder: -24; FPR binder: -18; Autofluor Jurkat: 9.9*

What do the screens show for `Cc1nc2c(-c3ccccc3)c(C)nn2c(C)c1CCC(=O)NCc1ccco1`?
VLA-4 allo ag: -5; Proteasome disasm: 0; VLA-4 antagonist: 6; FPRL1 binder: -1; FPR binder: 6; Autofluor Jurkat: 1.1

Screens as filed in PubChem BioAssay.
